The values that follow come from PubChem BioAssay (NCATS).

Results filed as inconclusive are left out. Unmarked numbers belong to inactive results. Active and inactive are the calls of the source. Calls follow the shape of the dose curve; as a rule, active = well fitted inhibition curve with a large enough effect; inconclusive = small, poorly fitted or top-dose-only effect; inactive = flat fitted curve, though single readings scatter.
% is scaled to controls: 0 for no effect and ±100 for the full control effect; potency is read from the fitted curve at half-maximal effect.

One test has as its system HEK293. As to the kind of experiment: Cytotoxic Profiling of Annotated Libraries Using Quantitative High-Throughput Screening (AID 1296008). Also: nearly all actives have a fitted effect of over 60% in size. The settings on record: Five cell lines viability, CellTiter-Glo ATP luminescence, 48-72 h; max response: stronger effect = lower value. In outline: (§1)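 Cytotoxicity was measured as CellTiter-Glo ATP luminescence, read after 10 min at room temperature. Compound treatment of the cells lasted 48 or 72 hr at 37 degrees Celsius in a qHTS format.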
(ATP-based viability assays read luminescence as a measure of living cells.)
As for `NC[C@@](O)(c1ccc(Cl)cc1)c1ccc(-c2cn[nH]c2)cc1`, the Potency was 5.8 µM (active). Regarding `CC(O)/C=C/C1C(C)C(O[C@@H]2O[C@H](CO)[C@@H](O)[C@H](O)[C@H]2O)C(O)CC1(C)C` (some centres not stated), the max response was -16.1%.

As to `CO[C@H]1C[C@@H]2CC[C@@H](C)[C@@](O)(O2)C(=O)C(=O)N2CCCC[C@H]2C(=O)O[C@H]([C@H](C)C[C@@H]2CC[C@H](n3cnnn3)[C@H](OC)C2)CC(=O)[C@H](C)/C=C(\C)[C@@H](O)[C@@H](OC)C(=O)[C@H](C)C[C@H](C)/C=C/C=C/C=C/1C`, the Potency is 0.0252 µM (active). Take `CC(=O)N[C@H]1[C@H](O[C@H]2CC[C@@]3(C)C(CC[C@]4(C)C3CC=C3C5CC(C)(C)CC[C@]5(C(=O)O)[C@H](O)C[C@]34C)C2(C)C)O[C@H](CO[C@@H]2OC[C@H](O)[C@H](O)[C@H]2O[C@@H]2OC[C@@H](O)[C@H](O)[C@H]2O)[C@@H](O)[C@@H]1O` (some centres not stated): the max response is -1.2%. Regarding `CCOc1cc(CC(=O)NC(CC(C)C)c2ccccc2N2CCCCC2)ccc1C(=O)O` (configuration not stated), the max response was -4.19%. Consider `O=C(/C=C/c1cccc(S(=O)(=O)Nc2ccccc2)c1)NO`, for which the Potency was 3.99 µM (active).

In the case of `COC(=O)C1=CO[C@@H](O[C@@H]2O[C@H](CO)[C@@H](O)[C@H](O)[C@H]2O)[C@H]2[C@@H]1C=C[C@@]21C=C([C@H](C)O)C(=O)O1`, the max response was -5.88%. For `O=C(OC1C=C(CO)C2C(OC3OC(CO)C(O)C(O)C3O)OC=CC12)c1ccc(O)cc1` (configuration not stated), the max response is -4.58%. The same measure, in the same setting: the figure for `CCC(C)/C=C(C)/C=C/c1cc2c(cn1)C(=O)C(C)(OC(C)=O)C(O)=C2Cl` (configuration not stated) is -0.415%. For `C=C[C@H]1[C@H](O[C@@H]2O[C@H](CO)[C@@H](O)[C@H](O)[C@H]2O)OC=C(C(=O)OC)[C@H]1CCOC(=O)c1cc(O)c(O)c(O)c1`, the max response was 0.889%.

Another test concerns HaCat. The test is described as above. The settings on record: Five cell lines viability, CellTiter-Glo ATP luminescence, 48-72 h; max response: stronger effect = lower value. In outline: as §1
`CC(C)c1cc(C(=O)N2CC[C@H](NC(=O)C3CC3)C2)n[nH]1`: the call was inactive. For the molecule `CC(Cc1cc2c(c(C(N)=O)c1)N(CCCO)CC2)NCCOc1ccccc1OCC(F)(F)F` (configuration not stated), the max response is 2.13%. As to `CCC(C)C(=O)OC1CC(O)C23C4OCC5(C(O)CC2C1(C)C(O)O4)C3C(=O)C(O)C1(C)C(O)(c2ccoc2)CC2OC251` (configuration not stated), the Potency was 4.85 µM (active).

Consider `C=C(CCC1=C(C)[C@H]2[C@H](CC3[C@@H]4CC=C5C[C@@H](O)C[C@@H](O)[C@]5(C)C4[C@H](O)C[C@@]32C)O1)CO[C@@H]1O[C@H](CO)[C@@H](O)[C@H](O)[C@H]1O` (some centres not stated), for which the Potency was 4.32 µM (active). For the molecule `COc1c2cc(c(O)c1OC)-c1cc(ccc1O)CCC(O)CCCC2` (configuration not stated), the molecule was classed as inactive. For the molecule `Cc1cc(C)c2c(N)c(C(=O)NCc3ccc(Cl)cc3)sc2n1`, the max response was -6.45%.

With `NC1CCC(Nc2cc(-c3cccc(NCc4cccc(F)c4)n3)c(Cl)cn2)CC1` (configuration not stated), the Potency is 1.03 µM (active).

With `O=C(NCc1ccc(S(=O)(=O)c2cc(F)cc(F)c2)cc1)c1ccc2nccn2c1`, the Potency was 0.0326 µM (active). On the same count and under the same terms, under `CCCNc1ccc2ncc(-c3ccc4[nH]ncc4c3)n2n1` stands 0.411 µM (active).

Regarding `CC(C)=CCC/C(C)=C/Cc1ccc(O)c(C2OC(=O)c3cc(C(=O)O)cc(O)c32)c1O` (configuration not stated), the max response is -20.9%.

Regarding `Cn1nnc(-c2ccc(-c3ccc(N4C[C@H](CO)OC4=O)cc3F)cn2)n1`, the max response was -5.65%. The same measure, in the same setting: the figure for `CO[C@H]1C[C@@H]2CC[C@@H](C)[C@@](O)(O2)C(=O)C(=O)N2CCCC[C@H]2C(=O)O[C@H]([C@H](C)C[C@@H]2CC[C@@H](OP(C)(C)=O)[C@H](OC)C2)CC(=O)[C@H](C)/C=C(\C)[C@@H](O)[C@@H](OC)C(=O)[C@H](C)C[C@H](C)/C=C/C=C/C=C/1C` is -0.379%; for `CCC1C(=O)OC23C=C[C@@H]4C(C(=O)O)=CO[C@H](O[C@@H]12)[C@@H]43` (some centres not stated) it is 2.84%.

As for `C[C@@H]1COCCN1c1cc(C2(S(C)(=O)=O)CC2)nc(-c2cccc3[nH]ccc23)n1`, the Potency is 5.8 µM (active). In the case of `NC(=O)c1csc(C2OC(CO)C(O)C2O)n1` (configuration not stated), the max response was 2.41%. For `COCCN1CCN(Cc2ccc(-c3n[nH]c4c3C(=O)c3c(NC(=O)NN5CCOCC5)cccc3-4)cc2)CC1`, the Potency was 0.231 µM (active). As to `CC1OC(OC2C(C)OC(OC3C(O)C(CO)OC(O[C@H]4CC[C@@]5(C)C(CC[C@]6(C)C5CC=C5C7[C@@H](C)[C@H](C)CC[C@]7(C(=O)O)CC[C@]56C(=O)O)C4(C)C)C3O)C(O)C2O)C(O)C(O)C1O` (some centres not stated), the call was inactive.
